Assay outcomes as filed in PubChem.
Hits are enriched below; roughly 9.5% of the tested compounds scored in any of these assays.
HPGD block: qHTS Assay for Inhibitors of HPGD (15-Hydroxyprostaglandin Dehydrogenase); purified HPGD, NADH fluorescence kinetic, PGE2 substrate; Potency, µM, most hits filed as inhibitors; actives 4.3% (n = 150,000); AID 894, 2007; active = well fitted inhibition curve with a large enough effect, not every such curve was filed as active; inconclusive = small, poorly fitted or top-dose-only effect, or another doubt; inactive = no such curve, though single readings can be large or run the other way
Target sequence (P15428 whole entry, looked up): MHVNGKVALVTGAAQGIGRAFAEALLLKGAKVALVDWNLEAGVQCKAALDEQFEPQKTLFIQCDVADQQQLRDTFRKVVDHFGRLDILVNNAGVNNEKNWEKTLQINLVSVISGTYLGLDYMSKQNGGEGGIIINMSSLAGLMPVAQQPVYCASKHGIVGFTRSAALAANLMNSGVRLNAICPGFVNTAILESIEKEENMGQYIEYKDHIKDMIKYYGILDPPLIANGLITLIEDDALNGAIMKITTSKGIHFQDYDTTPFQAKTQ
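NADH formation kinetics: reaction with 30 uM PGE2 and 1 mM NAD+ (final), 20 nM enzyme, Tris-HCl pH 8 with Tween 20, after 15 min compound preincubation at room temperature. Fluorescence change, last versus first of five reads.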
ALDH1A1 inh: qHTS Assay for Inhibitors of Aldehyde Dehydrogenase 1 (ALDH1A1). Aldehyde dehydrogenase 1A1 (Homo sapiens), P00352. Potency, µM (series often up to 75.3 µM), usual class: inhibitors. Purified ALDH1A1, NADH fluorescence, propionaldehyde substrate. actives 7.3% (n = 220,000); active = well fitted inhibition curve with a large enough effect, not every such curve was filed as active; inconclusive = small, poorly fitted or top-dose-only effect, or another doubt; inactive = no such curve, though single readings can be large or run the other way
Tau fluor cs: Counterscreen qHTS for Inhibitors of Tau Fibril Formation, Fluorescence Polarization; tau K18 P301L Alexa594 fluorescence, heparin fibrillization; Potency, µM (top dose mostly 57.7 µM); actives 0.93% (n = 280,000); note: nearly all actives have a fitted effect of over 55% in size
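Human K18 P301L tau (15 uM unlabeled plus 0.24 uM Alexa 594-labeled, final) in 100 mM sodium acetate pH 7 was mixed with compound and 20 uM heparin and incubated 6 hr at 37 C.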
NPSR antag: qHTS Assay for Antagonists of the Neuropeptide S Receptor: cAMP Signal Transduction | Q6W5P4 | CHO-NPSR cells, cAMP TR-FRET, antagonist mode | Potency, µM (top dose mostly 38.3 µM), most hits filed as inhibitors | actives 1% (n = 220,000); note: nearly all actives have a fitted effect of over 50% in size
Tau fibril ThT: qHTS for Inhibitors of Tau Fibril Formation, Thioflavin T Binding. Microtubule-associated protein tau (Homo sapiens), P10636. recombinant tau K18 P301L (four-repeat tau fragment), heparin-induced fibrillization, ThT fluorescence. Potency, µM (titrated, usually from 57.4 µM), usual class: inhibitors. actives 2.1% (n = 270,000); note: nearly all actives have a fitted effect of over 55% in size
Target sequence (P10636 561-689 P618L limits assumed): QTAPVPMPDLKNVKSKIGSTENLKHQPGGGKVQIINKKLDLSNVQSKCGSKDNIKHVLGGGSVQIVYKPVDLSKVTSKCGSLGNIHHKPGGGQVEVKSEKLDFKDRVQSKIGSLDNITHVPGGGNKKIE
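Tau K18 P301L fragment (15 uM unlabeled plus 0.24 uM Alexa 594-labeled) in 100 mM sodium acetate pH 7 with compound, fibrillization induced by 20 uM heparin for 6 hr at 37 C. Thioflavin T (30 uM) added, fluorescence read after 1 hr (ex 450, em 510 nm).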
Tau fibril FP: qHTS for Inhibitors of Tau Fibril Formation, Fluorescence Polarization; Microtubule-associated protein tau (Homo sapiens), P10636; K18 P301L tau heparin fibrillization, Alexa594 FP, 6 h; Potency, µM (top dose mostly 57.7 µM), usual class: inhibitors; actives 0.39% (n = 280,000); AID 1468, 2008; note: nearly all actives have a fitted effect of over 55% in size
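Read-out: fluorescence polarization of Alexa 594-labeled tau (0.24 uM), 555 nm excitation, 632 nm emission. Mixtures held 15 uM unlabeled K18 P301L, compound and 20 uM heparin, pH 7 acetate buffer, incubated 6 hr at 37 C.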
Numbers stand for hits; [ ] = remark or other dose. Unless noted, calls come from the whole dose curve; as a rule, active = well fitted curve in the direction sought with a large enough effect; inconclusive = small, poorly fitted or top-dose-only effect, or another doubt; inactive = no such curve, though single readings can be large; an effect the other way counts as inactive or inconclusive.

Screening O=C(Nc1ccc(F)cc1F)N1CCN(CCc2ccccc2)CC1 returned Tau fluor cs inactive, NPSR antag inactive and Tau fibril FP inactive.
For Cc1cccc(CCNC(=O)c2c[nH]c3ccc(S(=O)(=O)Nc4ccccc4F)cc3c2=O)c1 the results were Tau fluor cs inconclusive, Tau fibril ThT inactive and Tau fibril FP 7.08µM.
Screening CN(Cc1ccccc1)c1ccc(-c2nc(-c3ccncc3)no2)cc1[N+](=O)[O-] returned Tau fluor cs inactive, Tau fibril ThT inactive and Tau fibril FP inactive.
`CC(C)CC(=O)N1CCN(S(=O)(=O)c2ccc(Cl)cc2)CC1` gave ALDH1A1 inh inactive, Tau fluor cs inactive, NPSR antag inactive, Tau fibril ThT inactive and Tau fibril FP inactive.
Screening COc1ccc(/C=C\c2onc(C)c2S(=O)(=O)N2CCC(C(=O)Nc3cccc(OC)c3)CC2)cc1 returned Tau fluor cs inconclusive, Tau fibril ThT inactive and Tau fibril FP inconclusive.
CCC(C)Nc1nc(N)c([N+](=O)[O-])c(Nc2cc(OC)ccc2OC)n1 (stereo not drawn) was read as Tau fluor cs 17.8µM[quencher], NPSR antag inactive, Tau fibril ThT 15.8µM and Tau fibril FP inactive.
c1ccc(OCCSc2nc3ccccc3[nH]2)cc1 was read as HPGD block inactive, ALDH1A1 inh inactive, Tau fluor cs inactive, NPSR antag inactive, Tau fibril ThT inactive and Tau fibril FP inactive.
For COc1cccc(Cn2c(=O)c(-c3cn(C)c4ccccc34)nc3cnc(OC)nc32)c1 the results were ALDH1A1 inh inactive.
Screening Cc1ccccc1N1C(=O)C(Cl)=C(N2CCN(c3ccccc3)CC2)C1=O returned HPGD block inactive, ALDH1A1 inh inconclusive, Tau fluor cs inconclusive, NPSR antag inactive, Tau fibril ThT 16µM and Tau fibril FP inconclusive.
For Cc1ccc(NC(=O)NC2=NN(c3ccccc3)C(=O)/C2=C2/CCCN2C)cc1 the results were ALDH1A1 inh 7.1µM, Tau fluor cs inconclusive, NPSR antag inactive, Tau fibril ThT inconclusive and Tau fibril FP inconclusive.
Screening COc1ccc(Cl)cc1NC(=O)c1cc2c(=O)n3ccccc3nc2s1 returned Tau fluor cs inconclusive, Tau fibril ThT inconclusive and Tau fibril FP inactive.
`COc1ccc(C(=O)C2CCCN(Cc3c(C)[nH]c4ccccc34)C2)c(OC)c1` (stereo not drawn) gave ALDH1A1 inh 25µM, Tau fluor cs inconclusive, NPSR antag inactive, Tau fibril ThT inconclusive and Tau fibril FP inactive.
For CN(CC(=O)Nc1cc([N+](=O)[O-])ccc1Cl)Cc1ccc(Br)cc1 the results were HPGD block inactive, ALDH1A1 inh 10µM, Tau fluor cs inconclusive, NPSR antag inactive, Tau fibril ThT inconclusive and Tau fibril FP inactive.
O=C(O)/C=C/C(=O)Nc1ccc(O)cc1 was read as ALDH1A1 inh inactive, Tau fluor cs inactive, NPSR antag inactive, Tau fibril ThT inconclusive and Tau fibril FP inactive.
For O=C(Nc1cccc(Cl)c1)Nc1cccc(C(=O)O)c1 the results were Tau fluor cs inactive, NPSR antag inactive and Tau fibril FP inactive.
Screening COc1ccc2c(c1)O[C@@H](c1ccc3c(c1)OCO3)[C@H](O)C2=O returned HPGD block inactive, ALDH1A1 inh inactive, Tau fluor cs inactive, Tau fibril ThT inactive and Tau fibril FP inactive.
COc1ccc2c(c1)cc1c(=O)n(CC(=O)NCc3ccco3)nc(C)n12 was read as Tau fluor cs inactive, Tau fibril ThT inactive and Tau fibril FP inactive.
`COc1ccc(CC(=O)NCC(c2ccc(N(C)C)cc2)N2CCOCC2)cc1` (stereo not drawn) gave Tau fluor cs inactive, Tau fibril ThT inconclusive and Tau fibril FP inactive.
`CN(C)C(=O)c1ccc(-c2cncnc2Nc2ccc(F)cc2)cc1` gave ALDH1A1 inh 11µM.
Screening COc1cc(/C=N/NC(=O)c2cncc(Br)c2)cc([N+](=O)[O-])c1O returned Tau fluor cs inactive, NPSR antag inactive[7.67 µM], Tau fibril ThT 13µM and Tau fibril FP inactive.
Screening COc1ccc(-n2nnnc2SCC(=O)N2CCCc3ccccc32)cc1OC returned HPGD block inactive, ALDH1A1 inh 25µM, Tau fluor cs inactive, NPSR antag inactive, Tau fibril ThT inactive and Tau fibril FP inconclusive.
`COc1ccc(COC2OC[C@]3(C)[C@H]4C5=C(CN3C(=O)OC(C)(C)C)[C@H](C)C(CO)C(CO)C5CC[C@@H]24)cc1` (stereo partly drawn) gave HPGD block inactive, ALDH1A1 inh inactive, Tau fluor cs inactive, Tau fibril ThT inactive and Tau fibril FP inactive.
For COc1ccccc1NC(=S)Nc1cccc2cnccc12 the results were HPGD block inactive, ALDH1A1 inh 25µM, Tau fluor cs inactive, NPSR antag inactive, Tau fibril ThT inconclusive and Tau fibril FP inconclusive.
Cc1ccc(NC(=O)COC(=O)C2(c3ccc(Cl)cc3)CCCC2)cc1 was read as HPGD block inactive, ALDH1A1 inh 10µM, Tau fluor cs inconclusive, NPSR antag inactive, Tau fibril ThT inconclusive and Tau fibril FP inactive.
`Cc1ccc(C(=O)C(NC(=O)c2ccco2)N2CCOCC2)cc1` (stereo not drawn) gave HPGD block inactive, ALDH1A1 inh 28.2µM, Tau fluor cs inactive, NPSR antag inactive, Tau fibril ThT inconclusive and Tau fibril FP inactive.
For COc1ccc(-n2cnnc2SCC(=O)Nc2cc(S(=O)(=O)N3CCCCC3)ccc2C)cc1 the results were HPGD block inactive, ALDH1A1 inh inactive, Tau fluor cs inactive, NPSR antag inactive, Tau fibril ThT inactive and Tau fibril FP inactive.
`O=C1OCCN1C(=O)[C@H]1[C@H](c2ccc(F)cc2)C(c2ccccc2)=NN1c1ccccc1` gave HPGD block inconclusive, ALDH1A1 inh inconclusive, Tau fluor cs inconclusive, Tau fibril ThT inactive and Tau fibril FP inactive.
N#C/C(=C/c1ccc(Br)o1)C(N)=O was read as HPGD block inactive, ALDH1A1 inh inactive, Tau fluor cs inactive, NPSR antag inactive, Tau fibril ThT inactive and Tau fibril FP inactive.
`O=C(c1ccco1)N1CCC2(CCCN(c3cccc(-c4ccccc4)c3)C2)CC1` gave HPGD block inactive and ALDH1A1 inh 25.1µM.
Cc1c(C(=O)OCC(=O)N2CC(C)OC(C)C2)oc2ccc(Br)cc12 (stereo not drawn) was read as HPGD block inconclusive, ALDH1A1 inh 0.18µM, Tau fluor cs inactive, NPSR antag inconclusive, Tau fibril ThT inactive and Tau fibril FP inactive.
Cc1ccc(C(=O)N/C(=C\c2ccc(-c3ccc([N+](=O)[O-])cc3)o2)C(=O)NC2CCS(=O)(=O)C2)cc1 (stereo not drawn) was read as HPGD block inactive, ALDH1A1 inh inactive, Tau fluor cs inconclusive, NPSR antag inactive, Tau fibril ThT 6.3µM and Tau fibril FP inactive.
